Here are results for 18 compounds from PubChem BioAssay (NCI).

Assay [1] can be described thus: NCI Yeast Anticancer Drug Screen. Data for the rad50 strain (AID 155).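 Also: 0% = growth of vehicle-only cultures of the same strain.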 Conditions: S. cerevisiae rad50 strain growth inhibition; at 50.0 µM; active compounds read high. In a few lines: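 Yeast carrying a defined DNA repair defect were exposed to test compounds, and growth was compared with vehicle-treated controls to give percent inhibition.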
Assay [2] is described as follows: NCI Yeast Anticancer Drug Screen. Data for the mec2-1 strain (AID 157). Conditions: S. cerevisiae mec2-1 strain, at 50.0 µM, active compounds read high. In a few lines: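 Growth inhibition is read against vehicle-treated controls after compound exposure of the mec2-1 yeast strain, which is defective in DNA damage repair or cell cycle control.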
Assay [3] in a line: NCI Yeast Anticancer Drug Screen. Data for the sgs1 mgt1 strain (AID 161).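 Also: 0% = growth of cultures given vehicle only.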 Conditions: S. cerevisiae sgs1 mgt1 strain, at 50.0 µM, active compounds read high. In a few lines:
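Compounds are added to genetically altered yeast, and growth is compared with cultures given vehicle alone to give percent inhibition.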

The nature of assay [4]: NCI Yeast Anticancer Drug Screen. Data for the cln2 rad14 strain (AID 165).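 Also: 0% = growth equal to vehicle treated cultures.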 Conditions: S. cerevisiae cln2 rad14 strain, at 50.0 µM, active compounds read high. Summed up:
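Growth inhibition, relative to vehicle-treated controls, is the read-out. The test organism is a yeast strain with defined genetic alterations, cln2 rad14.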

Assay [5] can be described thus: NCI Yeast Anticancer Drug Screen. Data for the bub3 strain (AID 167). Conditions: S. cerevisiae bub3 mutant strain, at 50.0 µM, active compounds read high. In a few lines: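 Compounds were applied to a genetically altered yeast strain carrying a cell-cycle control defect. Growth inhibition was scored against vehicle-treated controls.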
Assay [6] can be described thus: NCI Yeast Anticancer Drug Screen. Data for the mlh1 rad18 strain (AID 175). Conditions: S. cerevisiae mlh1 rad18 strain growth inhibition; at 50.0 µM; active compounds read high. Summed up:
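Cells of a genetically altered yeast strain, deficient in DNA damage repair, were treated with compound. Their growth was then compared with that of vehicle-treated cultures to give inhibition.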

SMILES strings stand for the structures. About 79,000 compounds went through this panel and 15% of them were active in at least one assay; those are over-represented in the sample as a whole. Unmarked numbers belong to inactive results. Calls of active or inactive are those of the source. Rule as the data show it: active = growth inhibition above about 70%; inactive = the rest. Where a SMILES comes first, the peptide text is derived from it. [ ]: non-standard residue; d: D form. The star is where a group is joined. ξ: configuration not given here. Boc = CC(C)(C)OC(=O)*; ξV = CC(C)C(N)C(=O)O; OBn = c1ccc(CO*)cc1

Turning to `O=C(Nc1ccccc1)Sc1ccc(Cl)cc1`, the growth inhibition in assay [1] was -12.2%; in assay [2], -13.2%; in assay [3] it was -22.5%; in assay [4], -20.1%; in assay [5], 3.15%; in assay [6], 2.85%.
In the case of `Cc1ccc(OP2(Oc3ccc(C)cc3)=NP(Oc3ccc(C)cc3)(Oc3ccc(C)cc3)=NP(Oc3ccc(C)cc3)(Oc3ccc(C)cc3)=N2)cc1`, the growth inhibition in assay [1] was 10.6%; in assay [2], -4.15%; in assay [3], -17.6%; in assay [4] it was -4.5%; in assay [5], 2.7%; in assay [6], 0.4%.
With `O=C(Nc1ccc(F)cc1)C(Br)C(Br)c1ccccc1` (stereo not drawn), the growth inhibition was 91% (active) in assay [1]; 88.2% (active) in assay [2]; 93.9% (active) in assay [3]; 49% in assay [4]; 81.5% (active) in assay [5]; 95.5% (active) in assay [6].
For the compound `NC(=Nc1ccc(Br)cc1)/N=C(/N)Nc1cccc(S(=O)(=O)Nc2ncc(Cl)cn2)c1`, the growth inhibition is 10.2% in assay [1]; -8.75% in assay [2]; 25.2% in assay [3]; 15.8% in assay [4]; 1.95% in assay [5]; 4.95% in assay [6].
`O=C(O)C(CCCN1C(=O)c2ccccc2C1=O)N1C(=O)c2ccccc2C1=O` (stereo not drawn): the growth inhibition in assay [1] was -13.1%; in assay [2], -3.3%; in assay [3] it was -12.3%; in assay [4], -13.8%; in assay [5], -0.35%; in assay [6], -6.95%.
For the compound `O=C(OCC1OC(OC(=O)c2ccccc2)C(O)C1OC(=O)c1ccccc1)c1ccccc1` (stereo not drawn), the growth inhibition in assay [1] was 45.2%; in assay [2] it was 15.7%; in assay [3], 19.3%; in assay [4] it was 38.2%; in assay [5], 35.7%; in assay [6], 49.5%.
Consider `CCC(CC)C(=O)NC(=O)NC(N)=O`, for which the growth inhibition in assay [1] is 2.7%; in assay [2] it was 1.4%; in assay [3], 3.35%; in assay [4], -4.7%; in assay [5] it was 6.55%; in assay [6], -3.55%.
In the case of `CC(=O)Nc1ccc(I)cc1`, the growth inhibition is 40.7% in assay [1]; 3.2% in assay [2]; 15.2% in assay [3]; -0.8% in assay [4]; -7.65% in assay [5]; 21.9% in assay [6].
As to `CCN(CC)CCCC(C)n1c(SC)nc2cc(Cl)ccc21` (stereo not drawn), the growth inhibition in assay [1] was -11.5%; in assay [2] it was -32.9%; in assay [3], 9%; in assay [4], -32.6%; in assay [5], 7.2%; in assay [6] it was -7.7%.
On to `S=C1SCN(C2CCCCCCCCCCC2)CN1C1CCCCCCCCCCC1`, for which the growth inhibition in assay [1] was -52.5%; in assay [2], -29.1%; in assay [3], -17.9%; in assay [4] it was -3.7%; in assay [5] it was -20%; in assay [6], -40.5%.
For the compound `COC(=O)C1O[C@H]1c1cccc[n+]1[O-]` (mixture of isomers), the growth inhibition in assay [1] is -0.3%; in assay [2], -3.15%; in assay [3], 5.7%; in assay [4] it was 11.8%; in assay [5], -8.2%; in assay [6], -0.9%.
Turning to `CCOc1cc[n+]([O-])cc1C`, the growth inhibition in assay [1] is -15.7%; in assay [2] it was -9.6%; in assay [3] it was 1.45%; in assay [4] it was -8.2%; in assay [5] it was -3.75%; in assay [6] it was 13.1%.
For the compound `Cl/C(=C\c1ccccc1)c1ccccc1`, the growth inhibition in assay [1] was 20.4%; in assay [2], -6.55%; in assay [3], -5.7%; in assay [4] it was -42.5%; in assay [5] it was 7.7%; in assay [6], -6.55%.
As for `O=C1c2ccccc2-c2ccc(N3C(=O)c4c(Br)c(Br)c(Br)c(Br)c4C3=O)cc21`, the growth inhibition was 10.6% in assay [1]; -2.2% in assay [2]; 12.9% in assay [3]; -36.8% in assay [4]; -4.6% in assay [5]; -17.5% in assay [6].
As for `CC(C)C(NC(=O)OC(C)(C)C)C(=O)NCC(=O)OCc1ccccc1` (stereo not drawn) (Boc-[ξV]-Gly-OBn), the growth inhibition in assay [1] is -37.9%; in assay [2] it was -36%; in assay [3], 12.2%; in assay [4], -3.3%; in assay [5], -8.6%; in assay [6], -21.6%.
Consider `c1csc(-c2cc(-c3cccs3)c(-c3ccsc3)s2)c1`, for which the growth inhibition in assay [1] was -46.8%; in assay [2], -43.4%; in assay [3], -32.2%; in assay [4] it was -26.2%; in assay [5], -19.5%; in assay [6], -46%.
`CCOC(=O)C(NC(=O)OCc1ccccc1)C(=O)O` (stereo not drawn): the growth inhibition in assay [1] is -22.9%; in assay [2], -27.4%; in assay [3], -14.3%; in assay [4], 7.7%; in assay [5], 5.35%; in assay [6], -14.7%.
Consider `CSCCC(C(=O)O)N(CC1(O)OCC(O)C(O)C1O)N=O` (stereo not drawn), for which the growth inhibition in assay [1] is -18.4%; in assay [2] it was -24.6%; in assay [3] it was -17.6%; in assay [4] it was -9.15%; in assay [5] it was -11.4%; in assay [6], -11.2%.
